Data reported in PubChem BioAssay (NCI).
About 79,000 compounds went through this panel and 15% of them were active in at least one assay; those are over-represented in the sample as a whole. No stated cut-off is given here; in the data, active means growth inhibition above about 70%; inactive means the rest.

Columns and labels:
[1] = NCI Yeast Anticancer Drug Screen. Data for the rad50 strain (AID 155);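 further: 0% = growth of vehicle-only cultures of the same strain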; conditions: S. cerevisiae rad50 strain growth inhibition; at 50.0 µM; active compounds read high
Outline: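 Growth of the mutant yeast was measured after compound exposure and referenced to vehicle-treated cultures.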

[2] = NCI Yeast Anticancer Drug Screen. Data for the mec2-1 strain (AID 157); conditions: S. cerevisiae mec2-1 strain, at 50.0 µM, active compounds read high
Outline: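 Readout is yeast growth inhibition, normalised to vehicle-treated controls, in the mec2-1 strain exposed to compound.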

[3] = NCI Yeast Anticancer Drug Screen. Data for the sgs1 mgt1 strain (AID 161);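 further: 0% = growth of cultures given vehicle only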; conditions: S. cerevisiae sgs1 mgt1 strain, at 50.0 µM, active compounds read high
Outline: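 Compounds are added to genetically altered yeast, and growth is compared with cultures given vehicle alone to give percent inhibition.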

[4] = NCI Yeast Anticancer Drug Screen. Data for the cln2 rad14 strain (AID 165);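 further: 0% = growth equal to vehicle treated cultures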; conditions: S. cerevisiae cln2 rad14 strain, at 50.0 µM, active compounds read high
Outline: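 Relative to vehicle controls, growth inhibition of compound-treated cln2 rad14 yeast was recorded.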

[5] = NCI Yeast Anticancer Drug Screen. Data for the bub3 strain (AID 167); conditions: S. cerevisiae bub3 mutant strain, at 50.0 µM, active compounds read high
Outline: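 Whole-cell yeast assay. The mutant strain was incubated with compounds, and growth inhibition was determined by comparison with vehicle-treated cells.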

[6] = NCI Yeast Anticancer Drug Screen. Data for the mlh1 rad18 strain (AID 175); conditions: S. cerevisiae mlh1 rad18 strain growth inhibition; at 50.0 µM; active compounds read high
Outline: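 Test agents were incubated with a yeast strain of defined genotype (DNA damage repair defect). Inhibition of growth was derived by comparison with vehicle-exposed cultures.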

Measured: growth inhibition

COCCNC(=O)C1C(=O)C(=O)N(CCOC)C1=O (stereo unspecified)
inactive: [1] -17.8% | [2] -7.65% | [3] -17.2% | [4] -4.25% | [5] -19.6% | [6] -3.5%

CN1CCN(C(=O)NC(C)(C)C)CC1
inactive: [1] -1.45% | [2] -6.6% | [3] -8.35% | [4] -88.8% | [5] -1.9% | [6] -17.7%

O=C(CCl)Nc1cc(Cl)c(Cl)cc1Cl
inactive: [1] 32.4% | [2] 21.8% | [3] 58.1% | [4] 2.75% | [5] 64.8% | [6] 37%

COc1ccc(-c2cc(C(=O)Nc3cc(Cl)cc(Cl)c3)c3ccccc3n2)cc1
inactive: [1] -13.7% | [2] -18.6% | [3] -25.8% | [4] -0.85% | [5] -17.6% | [6] 1.55%

CN(C)CCC(C(=O)NCc1ccccc1)C(=O)NCc1ccccc1
inactive: [1] -6.1% | [2] -9.95% | [3] 1.3% | [4] -17.4% | [5] -2.55% | [6] -17.2%

CN1C(=O)C(n2[nH]c(=O)n(-c3ccccc3)c2=O)C(=O)N(C)C1=O
inactive: [1] 11.8% | [2] 12.7% | [3] -6.55% | [4] -23.1% | [5] 16.9% | [6] 22.9%

COc1ccc2cc(-c3ccc(OC)c(OC)c3)c(=O)oc2c1
inactive: [1] -12.4% | [2] -9.9% | [3] -7.65% | [4] -8.9% | [5] -7.15% | [6] -18.2%

CC(=O)NC1CC2c3ccccc3C1([N+](=O)[O-])c1ccccc12 (stereo unspecified)
inactive: [1] 4.1% | [2] 17.6% | [3] 15.6% | [4] 6.45% | [5] -4.6% | [6] -3.9%

O=P(O)(O)c1ccccc1Oc1ccccc1
inactive: [1] 7.8% | [2] 7.55% | [3] 26.3% | [4] 29.1% | [5] 8.05% | [6] 6.95%

C/C(=N\NC(=O)CC(=O)Nc1ccccc1Cl)c1cc2cc(N=Nc3ccccc3Cl)ccc2oc1=O
inactive: [1] -17.1% | [2] 0.7% | [3] 13.9% | [4] 4.4% | [5] -4.05% | [6] -13.6%

O=C(O)/C=C/C(=O)Nc1cccc2c1Cc1ccccc1-2
inactive: [1] -7.2% | [2] 9% | [3] 20.9% | [4] -29.5% | [5] -4.3% | [6] 19.9%

COc1ccc(C(CN)c2ccc(N)cc2)cc1 (stereo unspecified)
inactive: [1] 8.8% | [2] 10.7% | [3] 1.6% | [4] 2.9% | [5] -13.4% | [6] -5.05%

O=[N+]([O-])c1cc(Cl)cc2cc(Br)cnc12
inactive: [1] 4.2% | [2] 15.3% | [3] -19.9% | [4] 3.8% | [5] 10.5% | [6] 4.4%

COC(=O)C1CN(Cc2ccccc2)C(=O)C1=O (stereo unspecified)
inactive: [1] -11.3% | [2] -8.75% | [3] 2.65% | [4] -5.1% | [5] 3.95% | [6] 15.2%

CC(C)COC1CN=NN1/C=C1\CCOC1=O (stereo unspecified)
inactive: [1] -4.2% | [2] 10.4% | [3] 14.3% | [4] -6.65% | [5] 24.2% | [6] -3%

CCOC(=O)C1(C)CCC(C(C(=O)O)C(=O)O)CC1=O (stereo unspecified)
inactive: [1] -10.5% | [2] 9.95% | [3] 13.7% | [4] 20.2% | [5] 21.4% | [6] -12.5%

OC1(C#CC2(O)CCCC2)CCCC1
inactive: [1] -8.9% | [2] -11.9% | [3] 15.4% | [4] -8.05% | [5] -1.2% | [6] 23.9%

CC1(C)OC(=O)c2c(cc(N3CCOCC3)oc2=O)O1
inactive: [1] 3.35% | [2] -2.9% | [3] 1.35% | [4] 9.55% | [5] 11.1% | [6] -1.25%

CC(C)(C#N)C(C)(C)c1cnc2ccccc2c1
inactive: [1] 15.2% | [2] -7.15% | [3] -9.4% | [4] -52.5% | [5] -2.25% | [6] -12.4%

Cc1ccc(S(=O)(=O)/C=C/c2ccccc2)cc1
inactive: [1] 8.15% | [2] 6.2% | [3] 1.8% | [4] -10.3% | [5] -2.45% | [6] -10.2%

COc1cc(C2c3c(oc4ccccc4c3=O)Oc3oc4ccccc4c(=O)c32)cc(OC)c1O
inactive: [1] -17.4% | [2] 4.65% | [3] 5.25% | [4] 31.9% | [5] -0.3% | [6] -13.1%
